Data as given in article PMC5540273 (PLoS ONE, 2017).

Tests used:
Conditions in all cases: concentration: 1 μM, replicates: in singlicate; n = 1
SNARK = test system: T1, SNARK
T1 construct: gene NUAK2

SNRK = test system: SNRK
SRC = test system: SRC
SRMS = test system: SRMS
SRPK1 = test system: SRPK1
SRPK2 = test system: SRPK2
SRPK3 = test system: SRPK3
STK16 = test system: STK16
STK33 = test system: STK33
STK35 = test system: STK35
STK36 = test system: STK36
STK39 = test system: STK39
SYK = test system: SYK
SgK110 = test system: SgK110
TAK1 = test system: T2, TAK1
T2 construct: gene MAP3K7

TAOK1 = test system: TAOK1
TAOK2 = test system: TAOK2
TAOK3 = test system: TAOK3
TBK1 = test system: TBK1
TEC = test system: TEC
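Further: KINOMEscan kinase panel screen.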

| Compound | %Inh (SNARK) [%] | %Inh (SNRK) [%] | %Inh (SRC) [%] | %Inh (SRMS) [%] | %Inh (SRPK1) [%] | %Inh (SRPK2) [%] | %Inh (SRPK3) [%] | %Inh (STK16) [%] | %Inh (STK33) [%] | %Inh (STK35) [%] | %Inh (STK36) [%] | %Inh (STK39) [%] | %Inh (SYK) [%] | %Inh (SgK110) [%] | %Inh (TAK1) [%] | %Inh (TAOK1) [%] | %Inh (TAOK2) [%] | %Inh (TAOK3) [%] | %Inh (TBK1) [%] | %Inh (TEC) [%] |
| --- | --- | --- | --- | --- | --- | --- | --- | --- | --- | --- | --- | --- | --- | --- | --- | --- | --- | --- | --- | --- |
| CC(C)c1nc(-c2cccc(NS(=O)(=O)c3c(F)cccc3F)c2)c(-c2ccnc(Nc3ccc(N4CCOCC4)nc3)n2)s1.Cl [GSK1723980] | 0 | 0 | 100 | 99.7 | 48 | 0 | 0 | 30 | 62 | 30 | 100 | 10 | 69 | 0 | 81 | 0 | 0 | 0 | 18 | 80 |
| COC(=O)Nc1nc2ccc(Oc3ccc(CC(=O)Nc4cc(C(F)(F)F)ccc4F)cc3)cc2[nH]1 [GW680903] | 0 | 0 | 0 | 0 | 31 | 0 | 0 | 0 | 0 | 0 | 7 | 0 | 0 | 0 | 0 | 0 | 0 | 0 | 4 | 0 |
| O=C(Nc1n[nH]c2nc(-c3cccc(O)c3)ccc12)C1CC1 [SB-711805] | 0 | 7 | 0 | 15 | 45 | 0 | 32 | 83 | 0 | 0 | 14 | 4 | 40 | 0 | 15 | 88 | 12 | 34 | 23 | 0 |
| COc1cc(Nc2nccc(N3CCC(NS(=O)(=O)c4ccc(NC(C)=O)cc4)CC3)n2)cc(OC)c1OC [GSK1379825] | 0 | 0 | 35 | 0 | 67 | 0 | 8 | 94.8 | 0 | 52 | 62 | 0 | 37 | 0 | 0 | 0 | 0 | 0 | 26 | 0 |
| Cn1cc(-c2cnc(N)c3c(-c4ccc5c(c4)CCN5C(=O)Cc4ccccc4)csc23)cn1 [GSK2593074] | 12 | 0 | 81 | 55 | 3 | 0 | 0 | 24 | 0 | 4 | 0 | 0 | 16 | 8 | 33 | 0 | 0 | 0 | 23 | 14 |
| N#Cc1cnc2cc(-c3cnc(CNCCN4CCOCC4)s3)ccc2c1Nc1ccc(Oc2ccccc2)cc1 [GW664114] | 0 | 0 | 94.1 | 95.9 | 30 | 0 | 0 | 12 | 2 | 97.7 | 7 | 0 | 82 | 0 | 12 | 0 | 0 | 0 | 34 | 88 |
| COc1ccc(C)c(Nc2ccnc(Nc3ccc(-c4cnc[nH]4)cc3)n2)c1.Cl [GW784041] | 0 | 0 | 86 | 0 | 32 | 0 | 30 | 15 | 0 | 12 | 36 | 0 | 16 | 0 | 0 | 0 | 3 | 0 | 49 | 7 |
| CNc1nccc(-c2ccc3c(N)n[nH]c3c2)n1 [GSK2206003] | 35 | 0 | 19 | 11 | 68 | 5 | 31 | 34 | 0 | 0 | 0 | 0 | 23 | 0 | 37 | 64 | 0 | 0 | 22 | 5 |
| CN(C)CCNS(=O)(=O)c1ccc(-c2ccnc3[nH]ccc23)cc1 [GSK977620] | 73 | 0 | 6 | 0 | 45 | 0 | 0 | 62 | 66 | 15 | 0 | 5 | 31 | 0 | 1 | 3 | 0 | 0 | 0 | 0 |
| Cc1cc(-c2c(-c3ccc(F)cc3)ncn2CCCN2CCOCC2)nc(N)n1 [SB-222517] | 0 | 0 | 22 | 26 | 0 | 0 | 19 | 0 | 0 | 0 | 18 | 7 | 26 | 40 | 3 | 0 | 38 | 0 | 42 | 0 |
